# Compound activity (PubChem)
# TWEAK-Fn14 inh – inhibitors of TWEAK-Fn14 interaction signaling; inhibition, % at 10 µM; TWEAK-stimulated Fn14 reporter cells, luciferase luminescence, 8 h; 360,000 tested, 2% active; in the data active = inhibition above about 50%
# HIF-2a inh – blocks HIF-2a reporter activity | 786-0 RCC cells HIF-2a reporter, luciferase luminescence, overnight | inhibition, % at 18.8 µM | 360,000 tested, 0.72% active;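 active = inhibition of the luminescence signal of 40% or more relative to plate controls, in a single-dose primary screen at 18.75 µM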
# KKLEB cytotox – CF airway cell cytotoxicity counter-screen. KKLEB CF airway cells viability, ATPlite luminescence, overnight; active compounds read low; cells stimulated with P. aeruginosa culture filtrate. AID 602141. activity change (cytotoxicity), % at 5 µM. 360,000 tested, 0.36% active;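 active = corrected activity change at or below -50% at 5 µM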
# CF NFkB inh – cystic fibrosis NF-kB activation inhibition. KKLEB NF-kB-GFP reporter, PAF-induced, GFP fluorescence overnight. inhibition, % at 5 µM. 360,000 tested, 0.86% active. AID 588850;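 active = at least 50% inhibition at 5 µM, scaled per plate between neutral and stimulator controls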;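 note: PAF is a Pseudomonas aeruginosa culture filtrate used as stimulus; plate controls were PAF-stimulated DMSO wells for no effect and unstimulated DMSO wells for full effect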
# Peg3 promoter – inhibitors of Peg3 promoter; 360,000 tested, 1.7% active; HeLa PEG-Prom luciferase reporter, luminescence, overnight; inhibition, % at 20 µM; AID 588405;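 active = inhibition of at least 50% at 20 µM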
# TROY signal inh – TROY signaling inhibition; inhibition, % at 10 µM; Q293 LMP1-TROYcd NF-kB luciferase reporter, 4 h; AID 1347056; 360,000 tested, 0.98% active;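 active = compounds whose plate-normalised and pattern-corrected inhibition of the luciferase reporter signal at the single screening dose is 50% or more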
# * = called active by the depositor; · = no result given. This is a sample that favours compounds with a hit; in the whole collection about 4% have one here.
SMILES,TWEAK-Fn14 inh,HIF-2a inh,KKLEB cytotox,CF NFkB inh,Peg3 promoter,TROY signal inh
O=C(NCCO)c1cccc(Nc2nc(-c3ccccc3)c3cc(Cl)ccc3n2)c1,51*,20,-2,-27,14,22
CC(C)C(NC(=O)c1ccccc1NC(=O)c1ccccc1)C(=O)NCCCn1ccnc1 (centres undefined),2,-1,-1,-20,2,-43
CC1CCN(S(=O)(=O)c2ccc3c(c2)C(=NO)c2cc(S(=O)(=O)N4CCC(C)CC4)ccc2-3)CC1,-127,1,-5,83*,100*,-17
CS(=O)(=O)c1ccc(C(=O)OCc2nnc(-c3ccc(Cl)cc3)o2)cc1[N+](=O)[O-],64*,-12,-19,12,104*,66*
COc1ccc(NC(=O)Nc2nnc(-c3cccs3)s2)cc1,-33,-251,3,-6,-182,-59
O=c1ccc2c([nH]1)CCCCCCCCCC2,-25,30,5,-3,54*,-8
COc1ccc(CC(=O)Nc2ccc(-c3noc(-c4ccc(Cl)cc4)n3)cc2)cc1,-32,-27,-55*,43,57*,-12
COC(=O)c1[nH]c2ccccc2c1NC(=O)CN1CCN(C(=O)c2ccco2)CC1,87*,6,0,9,16,·
CC(=NNC(=S)Nc1cccc(C)c1)c1ccccn1,-123,-215,-7,-12,-55,-31
COc1ccc(-n2nc(C(=O)NCC(=O)NCCCN3CCOCC3)c3ccccc3c2=O)cc1Cl,-12,7,-6,4,-12,-16
O=C1CC(N2CCCCCC2)C(=O)N1c1ccc2c(c1)OCO2 (centres undefined),-12,-15,-2,5,-5,-7
Cc1cc2n(n1)SC(Nc1cccc3ccccc13)N2 (centres undefined),19,-230,10,-2,-254,20
O=C(Nc1cc(-c2ccccc2)nn1C1CCCCC1)c1ccc(Cl)cc1,14,11,-3,19,3,54*
CCCCn1c(N)c(N(CC(C)C)C(=O)CC2OC(=O)c3ccccc32)c(=O)[nH]c1=O (centres undefined),-8,0,-4,14,0,4
Cc1noc(NS(=O)(=O)c2ccc(N/C=C/C(=O)c3ccc(F)cc3)cc2)c1C,57*,1,-1,9,-44,10
CC(C)(C)OC(=O)N1CCC(NC(=O)c2nc[nH]c2C(=O)NC2CCN(C(=O)OC(C)(C)C)CC2)CC1,-17,13,10,-5,15,-8
Cc1ccc(Sc2ncccc2[N+](=O)[O-])cc1,4,-8,-4,3,-8,2
Cc1cc(NC(=O)c2cccc(Br)c2)n[nH]1,-18,-230,0,5,70*,-63
CC(=O)Nc1ccc(NC(=O)c2ccc(N(Cc3ccccc3C)S(C)(=O)=O)cc2)cc1,86*,27,-3,-18,11,-13
COC(=O)c1ccc(CCc2cc(O)c(Br)cc2O)cc1,92*,24,-2,4,-18,-4
COc1cccc2c1C(=O)c1c(O)c3c(c(O)c1C2=O)C[C@@](O)(C(C)=O)C[C@@H]3O[C@H]1C[C@H](N)[C@H](O)[C@H](C)O1,96*,26,-47,66*,89*,69*
Cc1cc(C)c(NC(=S)NC(NC(=O)c2ccccc2)C(Cl)(Cl)Cl)c(C)c1 (centres undefined),14,-5,-12,12,69*,26
COC(=O)c1ccc(O)cc1,4,3,-15,-13,6,14
Cc1cccc(NC(=O)COc2ccc3c(c2)CCC3)n1,-15,-276,-3,-2,-241,-58
COCCc1nc2ccc(C(=O)N(C)Cc3cccc(-n4nc(C)cc4C)c3)cc2o1,-2,-8,8,-64,0,60*
SMILES,TWEAK-Fn14 inh,HIF-2a inh,KKLEB cytotox,CF NFkB inh,Peg3 promoter,TROY signal inh
CCC(Oc1ccccc1)C(=O)Nc1nnc(C)s1 (centres undefined),3,3,4,-3,12,0
C=CCn1c(SCC(=O)c2[nH]c(C)c(C(=O)OCC)c2C)nc2scc(-c3ccc(OC)cc3)c2c1=O,-140,19,-37,32,54*,3
O=C(CCn1c(=O)[nH]c2ccccc2c1=O)NCCSCc1ccccc1,4,16,8,7,14,3
O=C(Nc1cccc(S(=O)(=O)N2CCCCC2)c1)C1CC(=O)N(c2ccc3c(c2)OCCO3)C1 (centres undefined),7,8,-16,10,20,22
NC(=O)c1cccc(-c2cnc(N)c(C(=O)c3cccnc3)n2)c1,84*,38,6,52*,62*,51*
c1ccc(Nc2ccnc(Nc3ccccc3)n2)cc1,55*,-255,-16,49,-241,20
N#Cc1c(N)nc(SCC(=O)NC2CCCCC2)c(C#N)c1-c1ccc(Cl)cc1,12,-4,6,-2,74*,1
COc1ccc(/C=C2\SC(=S)N(CCC(=O)Nc3ccccc3C(=O)O)C2=O)cc1,24,71*,2,2,-24,50
COc1ccc(-n2nc3c(N4CCC(C(=O)NCC(C)c5ccccc5)CC4)nnc(C)c3c2C)cc1 (centres undefined),-21,11,-4,13,75*,10
COc1ccc2cc3c(N)nn(C(=O)Cc4ccc(Cl)cc4)c3nc2c1,-7,8,-6,22,15,24
COCCN(C(=O)COC(=O)c1c(NC(C)=O)sc(C)c1C)c1c(N)n(Cc2ccccc2)c(=O)[nH]c1=O,-18,7,0,-19,6,8
COC(=O)[C@@H](c1ccccc1)N(C)S(=O)(=O)c1cccc(S(=O)(=O)N(C)[C@@H](C(=O)OC)c2ccccc2)c1,23,12,-1,11,14,32
Cc1cc2c(cc3c(=O)n(CC(=O)NCCCN4CC(C)CC(C)C4)ncn32)s1 (centres undefined),8,-5,10,7,-9,-21
COc1cc(OC)c(C#N)c(S(=O)(=O)Cc2ccccc2)c1,0,7,-8,6,6,-5
COc1cc(C(=O)Nc2cc(-c3cn4cccnc4n3)ccc2C)cc(OC)c1OC,92*,-4,6,-24,-1,0
CCN(CC)CCCN(C(=O)c1ccco1)c1nc(-c2ccc(C)cc2)cs1,2,10,-15,21,57*,-22
O=C(OCCN1C(=O)c2ccccc2C1=O)c1cc(S(=O)(=O)N2CCOCC2)ccc1Cl,26,17,-7,9,13,-9
c1ccc(CN2CCC(Nc3nc(-c4cccs4)nc4ccccc34)CC2)cc1,-40,22,-18,5,75*,20
CCNC(=O)N(C)C[C@H]1N[C@@](C)(C(=O)OC)[C@H]2C(=O)N(Cc3ccccc3)C(=O)[C@@H]12,-6,1,16,-8,6,8
O=C(CCN1C(=O)/C(=C/c2ccccc2Cl)SC1=S)Nc1cccnc1,-8,-19,1,-34,-29,57*
O=C(CSc1cccc2cccnc12)N/N=C/c1ccc(F)cc1,-25,11,0,3,10,-11
